Assay outcomes: PubChem BioAssay, National Center for Advancing Translational Sciences (NCATS)
Marburg entry inh: inhibitors of Marburg virus binding or cell entry; Marburg virus pseudotyped entry inhibition, cell reporter; Potency, µM (doses to about 37.8 µM), without a hit: at the top dose activity change, negative = inhibition, hits mostly inhibitors; 300,000 tested, 1.8% active; AID 540276; calls by dose curve; tested in HEK293 cells
VACV Venus inh: vaccinia inhibition (Venus reporter) | Vaccinia virus Venus reporter expression, fluorescence | AID 720580 | 330,000 tested, 0.46% active | Potency, µM (top dose mostly 36.5 µM), for inactives: top-dose activity change, negative = inhibition, usual class: inhibitors; calls by dose curve; tested in A549 cells; note: nearly all actives have a fitted effect of over 30% in size
Vaccinia mCherry: vaccinia inhibition (mCherry reporter); Vaccinia virus mCherry reporter infection, fluorescence; Potency, µM (highest dose often 36.5 µM), without a hit: at the highest dose activity change, negative = inhibition, hits mostly inhibitors; 310,000 tested, 0.63% active; AID 720579; calls by dose curve; tested in A549 cells; note: nearly all actives have a fitted effect of over 35% in size
FMDV inh: antivirals against foot and mouth disease virus; FMDV antiviral cell-based qHTS; 410,000 tested, 1.2% active; Potency, µM (doses to about 57.9 µM), without a hit: at the top dose activity change, negative = inhibition, hits mostly inhibitors; calls by dose curve; tested in HEK293T cells; note: read-out not given here; nearly all actives have a fitted effect of over 45% in size
LASV entry inh: inhibitors of Lassa virus binding or cell entry; Lassa virus pseudotype entry inhibition, cell reporter; Potency, µM (highest dose often 37.9 µM), without a hit: at the highest dose activity change, negative = inhibition, actives largely listed as inhibitors; 300,000 tested, 1.2% active; calls by dose curve; tested in HEK293 cells; note: nearly all actives have a fitted effect of over 50% in size
HCV inhibitor: blocks hepatitis C virus; Huh7.5.1 HCVcc-Cre infection, luciferase reporter, 44 h; Potency, µM (titrated, usually from 41.8 µM), without a hit: at the top dose activity change, negative = inhibition, most hits filed as inhibitors; 340,000 tested, 3.4% active; active = well fitted inhibition curve with a large enough effect; inconclusive = small, poorly fitted or top-dose-only effect, or another doubt; inactive = no such curve, though single readings can be large or run the other way
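Cells (1,000/well) were plated 4 h before compound, then infected with HCVcc-Cre virus (~0.5 moi). After 44 h further culture, infection was read as luciferase luminescence following a 15 min substrate incubation at room temperature.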
An asterisk follows results filed as active; i = inactive; ? = inconclusive; nt = not tested or not shown; [ ] = another dose, or the depositor's remark. This is a sample that favours compounds with a hit; in the whole collection about 5.3% have one here. % is set by controls: 0 for no effect and ±100 for the full control effect; potency is the fitted concentration of half-maximal effect.

SMILES	Marburg entry inh	VACV Venus inh	Vaccinia mCherry	FMDV inh	LASV entry inh	HCV inhibitor
CCn1c(SCC(=O)NCc2ccco2)nnc1-c1cccc(N(C)C)c1	nt	-20.5%	-2.8%	nt	nt	nt
O=[N+]([O-])c1ccc(N=Nc2ccc(O)cc2O)cc1	?	?	?	10.1%	10µM*	?
Cc1cnc(SCc2ccccn2)nc1C1CCCN(Cc2ccsc2)C1 (centres undefined)	nt	-14.2%	-17.0%	-17.3%	nt	nt
COc1ccc(Nc2nc(N3CCOCC3)nc(N3CCOCC3)n2)cc1	nt	nt	nt	-21.9%	nt	?
CC(=O)c1cccc(NC(=O)Nc2ccc3c(c2)N(C)C(=O)CS3)c1	-30.7%	-20.9%	-25.3%	?	-23.4%	3.16µM*
COc1ccc(-n2nc3c(N4CCC(C(=O)NCC(C)c5ccccc5)CC4)nnc(C)c3c2C)cc1 (centres undefined)	nt	?	?	-24.5%	nt	11.2µM*
C=CC(=O)Nc1ccc(N(C)c2ccnc(Nc3ccc(N4CCN(C)CC4)cc3)n2)cc1	nt	7.94µM*	6.31µM*	0.0%	nt	?
CCOc1ccc(C(=O)OCc2cc(=O)n3nc(C4CCCCC4)sc3n2)cc1	nt	-11.7%	-21.0%	?	10.5%[46.1 µM]	nt
COc1ccc(-c2nc(C(=O)NCCCN3CCOCC3)cc3c2[nH]c2ccccc23)cc1OC	nt	-17.0%	-21.1%	?	nt	12.6µM*
COc1ccc(C)cc1Nc1n[n+](C)c(-c2ccc(O)cc2O)s1	nt	-4.2%	i	-0.1%	nt	9.7%
CN1CCN(c2ccc(S(=O)(=O)N3CCCCC3)cc2NC(=O)/C=C/c2ccc(OC(F)F)cc2)CC1	?	12.6µM*	?	-3.5%	?	?
Cc1ccccc1NC(=O)/C(=C/c1ccco1)c1ccccc1	-22.8%	-6.8%	-24.7%	0.0%	-6.9%	-13.6%
COc1cc(CN2CCCC(n3cc(C(=O)N4CCCCC4)nn3)C2)cc(OC)c1 (centres undefined)	nt	-27.6%	-26.5%	-11.0%	nt	nt
CCCc1nc2ccccc2c(=O)n1N	6.1%[46.1 µM]	-16.6%	-3.9%	-4.2%	-16.6%	17.4%
CC(C)(C)OC(=O)N(Cc1ccccc1)Cc1cccc(OCc2cccc(NC(=O)C3CC3)c2)c1	nt	?	-6.6%	?	nt	1.26µM*
CCOC(=O)c1c(C)nc2sc3c(=O)n(-c4ccc(C(C)=O)cc4)nnc3c2c1-c1ccc(OC)cc1	?	-7.1%	-23.7%	-4.3%	?	8.91µM*
N#Cc1nc(NCC(F)F)nc(Nc2cc(F)cc(F)c2)n1	nt	nt	nt	11.2µM*	nt	nt
COc1ccc(-c2sc3ccccc3c2-c2ccc(O)cc2)cc1	nt	-20.0%	?	-19.9%	nt	?
N#Cc1c[nH]n2c(NC3CCCC3)c(-c3ccc(Cl)cc3)nc12	1.41µM*	-14.3%	-19.0%	-10.8%	-27.4%[46.1 µM]	nt
CCOC(=O)[C@]12Cc3cc(Cl)ccc3[C@H]1N(C)C(=O)c1cc(OC)ccc12	nt	?	?	15.8µM*	nt	nt
N#C/C(=C\c1ccccc1[N+](=O)[O-])C(=O)NC1CCCCC1	?	5.2%	-12.0%	35.5µM*	?	-5.9%
C=CCOC(=O)C1=C(C)NC(SCC(=O)Nc2ccc(C)c(Cl)c2)=C(C#N)[C@@H]1c1ccco1	10µM*	nt	nt	nt	nt	nt
Cc1ccc(-c2csc(NC(=O)c3ccc([N+](=O)[O-])o3)n2)cc1	?	?	?	1.1%	?	14.1µM*
Nc1cccc2c1C(=O)N(C(=O)/C=C/c1ccc(F)cc1)C2=O	3.16µM*	?	?	39.8µM*	11.2µM*	-29.3%
FC(F)(F)c1cnc(-c2cc3c(c(OCC4CCCO4)c2)OCCN(Cc2cccn2-c2nccs2)C3)c(Cl)c1 (centres undefined)	nt	-1.6%	-11.5%	-10.0%	nt	nt
SMILES	Marburg entry inh	VACV Venus inh	Vaccinia mCherry	FMDV inh	LASV entry inh	HCV inhibitor
Cc1ccc(CCNC(=O)c2ccc3c(c2)N(Cc2ccc(F)cc2)CCS3)cc1	-2.2%[46.1 µM]	-16.1%	-14.6%	1.0%	-17.8%[46.1 µM]	nt
[C-]#[N+]c1cc(-c2ccncc2)c(C)[nH]c1=O	nt	-15.5%[87.9 µM]	-23.0%[87.9 µM]	0.8%[146 µM]	nt	nt
Cc1ccc2sc(N(CCCN(C)C)C(=O)c3ccco3)nc2c1C	nt	-19.9%	-20.9%	-3.5%	-24.0%[46.1 µM]	nt
CCNc1ncc2nc(-c3ccc(F)cc3)c(=O)n(C[C@H]3CCCO3)c2n1	nt	nt	nt	-12.2%	nt	nt
COc1ccc(C)cc1COC(=O)c1[nH]c(C)c(C(C)=O)c1C	?	-6.9%	-1.9%	-12.9%	?	?
Cc1ccc(-c2nn(CC(=O)NCc3ccccc3)c3c2cnc2ccc(F)cc23)cc1C	nt	0.7%	0.4%	1.4%	10.0%[46.1 µM]	nt
COc1ccc(CNc2nc3ccccc3n2C)c(O)c1	11.2µM*	-7.9%	-25.2%	11.4%	?	-2.1%
CCCCCN1C(=O)c2ccccc2[C@@]2(C(=O)OCC)Cc3cc(Cl)ccc3[C@@H]12	nt	-25.5%	?	?	nt	nt
Cc1ccc2c(c1)c1c3n2CCN(C(=O)CCl)C3CCC1 (centres undefined)	?	-14.3%	?	?	?	22.4µM*
COC(=O)C1=C(C(=O)OC)[C@@H]2N(Cc3ccccc3)c3ccccc3[C@@]23C[C@@H](C(=O)OC)N(C(=O)c2ccc(Br)cc2)C3=N1	nt	10µM*	?	?	nt	-1.6%
CCN(CC)CCNC(=S)Nc1ccc2nc(N3CCN(C)CC3)cc(C)c2c1	?	-27.0%	-15.7%	-3.8%	?	?
COc1ccccc1-c1cc(C(F)(F)F)nc(S(=O)(=O)CCCC(=O)Nc2cc(Br)ccc2O)n1	?	-4.5%	-12.3%	18.0%	7.0%[46.1 µM]	nt
Cc1c(C(=O)Nc2ccc(-c3nnc4n3CCCCC4)cc2)oc2ccc(Br)cc12	?	-16.8%	-4.3%	0.0%	?	11.2µM*
O=C(Nc1ccc2nc3n(c(=O)c2c1)CCCC3)c1ccccc1F	nt	nt	nt	48.2%	nt	-13.8%
COc1ccc(CCN(Cc2nc3ccccc3c(=O)[nH]2)C(=O)c2ccco2)cc1	?	0.7%	-7.5%	-4.1%	0.7%	5.0%
CCOC(=O)N1CCN(C(=O)C2CCCCC2)CC1	16.4%[46.1 µM]	-8.2%	-13.3%	2.6%	-0.1%	1.0%
CSCCC(C(=O)NCc1ccccc1)n1c(C2CCN(C(C)=O)CC2)nc2ccccc21 (centres undefined)	nt	0.9%	-13.6%	-18.3%	nt	nt
Cc1nnc(C)c2c(C)n(-c3ccc(Cl)c(N)c3)c(C)c12	?	-3.2%	-5.3%	-21.7%	-0.6%[46.1 µM]	?
CCCCN(CC)CCCNC(=O)c1cc2c(=O)n(CC)c3ccccc3c2s1	11.2µM*	?	-10.1%	-7.4%	-2.5%	25.1µM*
CCOc1ccc2nc(NC(=O)Cn3cnc4c3c(=O)n(C)c(=O)n4C)sc2c1	16.8%	nt	nt	6.8%	4.1%	-2.4%
COc1cccc(OC)c1CN1CCC2(CCC(CNC(=O)c3ccn(C)n3)O2)CC1 (centres undefined)	nt	-12.9%	i	-4.8%	nt	nt
O=C(NC1CCN(Cc2ccccc2)CC1)c1ccccc1OCc1ccccc1Cl	?	-15.2%	-2.5%	-29.2%	10µM*	?
O=C(Nc1ccc2nc3n(c(=O)c2c1)CCCCC3)c1c(F)ccc([N+](=O)[O-])c1F	7.08µM*	?	?	10µM*	?	14.1µM*
